Results: the supplement of paper PMC3334620
Over roughly 33,000 sequences, “E-score (-0.5 to 0.5)” has its median near -0.012; the highest 2% begin near 0.29. The sample as a whole holds a higher share of the highest values than the screen did.

These sequences were tested against T1, Ybr033w (UniProt P38073) (assay: PBM E-score (8-mer binding enrichment) (E-score (-0.5 to 0.5)); higher = stronger / more preferred TF binding). Conditions: protein concentration: 200 nM; construct: GST-full length.
T1 sequence: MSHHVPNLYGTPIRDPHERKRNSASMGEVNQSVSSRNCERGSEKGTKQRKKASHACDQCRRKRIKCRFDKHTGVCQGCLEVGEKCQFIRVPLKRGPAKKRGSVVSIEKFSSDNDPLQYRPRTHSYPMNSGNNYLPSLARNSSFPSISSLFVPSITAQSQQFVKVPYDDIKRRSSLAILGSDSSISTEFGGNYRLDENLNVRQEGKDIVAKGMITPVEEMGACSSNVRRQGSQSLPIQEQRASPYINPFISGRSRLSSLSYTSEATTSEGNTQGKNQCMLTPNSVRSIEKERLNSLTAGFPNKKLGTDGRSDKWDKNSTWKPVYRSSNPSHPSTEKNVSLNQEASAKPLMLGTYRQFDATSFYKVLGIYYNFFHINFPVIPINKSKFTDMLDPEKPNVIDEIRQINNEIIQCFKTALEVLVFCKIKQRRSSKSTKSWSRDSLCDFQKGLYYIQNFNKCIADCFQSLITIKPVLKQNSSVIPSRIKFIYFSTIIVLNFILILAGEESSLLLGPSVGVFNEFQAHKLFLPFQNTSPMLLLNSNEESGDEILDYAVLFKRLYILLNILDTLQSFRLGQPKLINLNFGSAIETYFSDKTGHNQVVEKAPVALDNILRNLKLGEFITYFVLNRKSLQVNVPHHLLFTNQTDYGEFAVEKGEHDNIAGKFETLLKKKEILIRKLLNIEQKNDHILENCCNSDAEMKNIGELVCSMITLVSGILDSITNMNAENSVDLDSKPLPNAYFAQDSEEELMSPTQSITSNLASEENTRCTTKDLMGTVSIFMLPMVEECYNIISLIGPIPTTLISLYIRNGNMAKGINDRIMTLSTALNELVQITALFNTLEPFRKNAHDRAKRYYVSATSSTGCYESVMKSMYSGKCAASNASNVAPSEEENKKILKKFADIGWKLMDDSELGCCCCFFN
Procedure: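 Universal 'all 10-mer' protein binding microarrays (Agilent AMADID 015681) probed with GST-tagged S. cerevisiae TFs (full-length or DBD) made by in vitro transcription/translation (PURExpress), about 100-200 nM. Bound TF was detected with fluorescent anti-GST. Each ungapped 8-mer (which stands for itself and its reverse complement) is scored by the PBM enrichment score (E-score), a modified Wilcoxon-Mann-Whitney statistic from -0.5 to +0.5, computed with the Universal PBM Analysis Suite. Scale: above 0.35 generally sequence-specific binding.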

| Sequence | PBM E-score |
| --- | --- |
| AACTTCCC | 0.00652 |
| CCATCTGA | 0.0862 |
| ATCTTGCG | 0.0267 |
| GGCATAAA | 0.167 |
| GACTACTA | 0.122 |
| CCAGGTAG | -0.0963 |
| CTAATTTC | 0.181 |
| AATGATAA | 0.192 |
| ATTTCCGA | 0.247 |
| AAAGTTAC | 0.224 |
| TTATTAAA | 0.283 |
| CTAGACAA | -0.0833 |
| AATTAAAT | 0.276 |
| ACCCGAAG | -0.0833 |
| ACTTATAA | 0.305 |
| GGACAGAC | -0.174 |
| CCGCTCAG | -0.111 |
| GCAATTTA | 0.307 |
| ATCGAATC | 0.0745 |
| CCCGCCTC | -0.17 |
| AAACTTCA | 0.293 |
| CGCCCAGA | -0.174 |

| Sequence | PBM E-score |
| --- | --- |
| TACTACCA | 0.106 |
| GTCCTTGA | -0.0584 |
| CTCATTAA | 0.23 |
| AATATTCC | 0.45 |
| ATATATAG | 0.332 |
| CACCGCTA | -0.0953 |
| CAGGGTGG | -0.234 |
| GACAGAGA | -0.066 |
| GGAACGAA | 0.104 |
| ATTTTGTC | 0.187 |
| CGTCCCTC | -0.217 |
| ACAATTTA | 0.225 |
| AATTAACA | 0.295 |
| GGATCAAC | 0.369 |
| CTAGAGCC | -0.0992 |
| ATTCTCCC | 0.14 |
| AACATAAC | 0.281 |
| AAATTGTA | 0.22 |
| AATCCAAG | 0.228 |
| CTTCCATC | -0.00237 |
| AGCTCTTC | 0.0781 |
| GTTAAAGA | 0.182 |

| Sequence | PBM E-score |
| --- | --- |
| ATGATTAA | 0.231 |
| ATTGTTTC | 0.199 |
| GGTATTTA | 0.125 |
| TAGAATAA | 0.205 |
| ATTAATTC | 0.291 |
| ATACTGAG | 0.267 |
| CTGCGGTC | -0.262 |
| ATTGTGGA | 0.153 |
| ATTAAATA | 0.33 |
| AGCAAGCC | -0.126 |
| AATAAAAA | 0.252 |
| TGCTACAA | 0.161 |
| GCATTCAC | 0.216 |
| CATAGCTC | -0.153 |
| ACGGAAAG | 0.0247 |
| CCGGATAA | 0.454 |
| CATAATTA | 0.284 |
| AGGGTGAT | -0.055 |
| ATAAAAAG | 0.316 |
| CGGAAGAA | 0.462 |
| AGTTCTTC | 0.3 |
| CCGGAACA | 0.447 |

| Sequence | PBM E-score |
| --- | --- |
| ATCCGCTC | -0.102 |
| CTTAAAGA | -0.102 |
| ACACTGGG | -0.161 |
| ATGATCCA | 0.162 |
| TCATAAGA | 0.114 |
| AAATTTAC | 0.263 |
| AAATATGT | 0.252 |
| GAAGATTA | 0.366 |
| AGAAAATC | 0.232 |
| ATGCGACA | 0.0689 |
| AAGAATAT | 0.149 |
| AATTTTGT | 0.215 |
| AACTAGAC | 0.0442 |
| GTTCGGAA | 0.316 |
| ATAATATG | 0.273 |
| CCCCCCCC | -0.45 |
| TTAAGGAA | 0.218 |
| CTGTGTTA | -0.00531 |
| CGAAGAAC | 0.145 |
| AAAATTTC | 0.132 |
| TTACCAAA | 0.235 |
| CGGGAAAA | 0.298 |
